In the library only some 8.3% were active in any assay of this set; here they are far more common.
BCR signal inh: blocks chronic active B-cell receptor signaling; ABC-DLBCL IkBa-CBG/CBR reporter, luminescence ratio, 4 h; Potency, µM (top dose mostly 46.1 µM), without a hit: at the highest dose activity change, negative = inhibition, most hits filed as inhibitors; 340,000 tested, 0.05% active; active means well fitted inhibition curve with a large enough effect in the signal ratio, with a control signal flat, not every such curve was filed as active; inconclusive means small, poorly fitted or top-dose-only effect, or effect the other way, or a change in a side signal; the % refers to the signal ratio;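 further: potency means the concentration at half of the fitted maximal effect; plate controls were basal doxycycline-induced cells for no effect and cells given 10 µM MG132 for full effect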
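Concentration-response series (up to 46 uM) were applied to TMD8 dual-reporter cells for 4 h at 37C with doxycycline. Green/red ratio, after filter-overlap correction, defined %Activity; red signal alone was normalised to basal cells and zero luminescence.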
RORgamma inh: ROR gamma (mouse) transcription inhibition. P51450. Drosophila S2 Gal4-RORgamma UAS-luciferase reporter, 20 h. Potency, µM (series often up to 53.6 µM), for the others: at the top dose activity change, negative = inhibition, actives largely listed as inhibitors. 310,000 tested, 5.4% active; further: potency means the concentration at half of the fitted maximal effect; on the % scale 0 is the no-effect control and ±100 the full control effect; nearly all actives have a fitted effect of over 60% in size
Target sequence (P51450 whole entry, looked up, the tested form may be a part): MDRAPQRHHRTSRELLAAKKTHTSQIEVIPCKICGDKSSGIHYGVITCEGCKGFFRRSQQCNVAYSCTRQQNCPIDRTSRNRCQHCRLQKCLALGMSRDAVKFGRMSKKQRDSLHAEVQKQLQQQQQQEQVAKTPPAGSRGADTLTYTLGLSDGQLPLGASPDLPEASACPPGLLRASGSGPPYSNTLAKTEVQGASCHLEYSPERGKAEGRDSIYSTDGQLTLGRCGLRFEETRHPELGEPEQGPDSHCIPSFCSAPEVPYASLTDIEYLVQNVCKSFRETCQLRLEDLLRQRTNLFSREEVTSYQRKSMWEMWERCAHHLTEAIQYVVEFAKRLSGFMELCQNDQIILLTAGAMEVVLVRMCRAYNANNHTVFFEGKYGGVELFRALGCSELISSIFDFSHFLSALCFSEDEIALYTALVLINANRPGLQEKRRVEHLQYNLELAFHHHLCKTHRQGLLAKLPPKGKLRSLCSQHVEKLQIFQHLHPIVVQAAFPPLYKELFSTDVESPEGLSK
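Luminescence from a UAS-regulated Photinus luciferase reporter in stably transfected Drosophila Schneider cells is measured; decreased signal marks ROR gamma inhibition. Fusion expression is induced by 700 uM copper sulfate for 20 hr.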
MCF10A rerep: induces DNA re-replication in MCF 10a normal breast cells. 350,000 tested, 2.9% active. AID 624296. MCF 10A DNA re-replication, Hoechst nuclear intensity, 48 h. Potency, µM (titrated, usually from 46.1 µM), without a hit: at the top dose activity, positive = re-replication, usual class: activators; further: potency means the concentration at half of the fitted maximal effect; % of control where 0% means no effect; nearly all actives have a fitted effect of over 50% in size
SW480 rereplic: inducers of DNA re-replication in SW480 colon cancer cells. SW480 DNA re-replication, Hoechst DNA content imaging, 48 h. Potency, µM (doses to about 46.1 µM), for inactives: at the highest dose re-replication activation, most hits filed as activators. 340,000 tested, 1.8% active. AID 624297; further: potency means the concentration at half of the fitted maximal effect; % of control where 0% means no effect; nearly all actives have a fitted effect of over 55% in size
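DNA re-replication was detected as more nuclei of elevated Hoechst intensity after 48 hr exposure to compound (23 nL pinned per well of 250 cells).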
Gal4-VP16 FLuc: inhibits Gal4-VP16 luciferase reporter, ROR gamma counter-screen | AID 2546 | 310,000 tested, 3.5% active | Drosophila S2 Gal4-VP16 UAS-luciferase, luminescence, 20 h | Potency, µM (highest dose often 53.6 µM), inactives show at the highest dose activity, negative = inhibition, hits mostly inhibitors;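 further: Gal4-VP16 expression switched on by copper sulfate through the metallothionein promoter; potency means the concentration at half of the fitted maximal effect; on the % scale 0 is the no-effect control and ±100 the full control effect; nearly all actives have a fitted effect of over 50% in size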
Giardia kill: Giardia lamblia killing | Giardia lamblia trophozoite viability | activity change, % at 7.66 µM, hits read low | 340,000 tested, 0.15% active | AID 540267; in the data active means activity change below about -80%; inconclusive means between about -30% and that limit;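 further: parasites exposed to compound for two days anaerobically before the ATP read; on the % scale 0 is the no-effect control and ±100 the full control effect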
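ATP-content bioluminescence gauges trophozoite survival. Cells (100/well) receive compound and incubate anaerobically for 48 hrs at 37 deg C; detection reagent follows for 15-30 min at room temperature.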
* = called active by the depositor; ? = inconclusive; · = no result given; [ ] = dose if it differs, or a comment. Unless noted, the call rests on the fitted dose curve; in most records, active means well fitted curve in the direction sought with a large enough effect; inconclusive means small, poorly fitted or top-dose-only effect, or another doubt; inactive means no such curve, though single readings can be large; an effect the other way counts as inactive or inconclusive.

SMILES	BCR signal inh	RORgamma inh	MCF10A rerep	SW480 rereplic	Gal4-VP16 FLuc	Giardia kill
CC(=O)c1cc(C#N)c(Oc2cccc(C(F)(F)F)c2)nc1C	?	4%	-2%	-3%	0%	13
O=C(Cc1ccccc1)NNC(=S)Nc1ccc(Cl)cc1	?	?	1%	0.52µM*	?	-12
O=C1/C(=N\S(=O)(=O)c2cccs2)C([n+]2ccccc2)=C([O-])c2ccccc21	?	0%	17%	12µM*	?	-7
COc1cccc(NC(=O)Cn2c(=O)n(-c3ccccc3)c(=O)c3sccc32)c1	-13%	3%	2%	?	5%	1
COc1ccc2c(c1)O[C@@H](c1ccc3c(c1)OCO3)[C@H](OC(=O)Nc1ccc(C)c(Br)c1)C2=O	·	-30%	·	·	-11%	·
COc1ccc([C@H]2CC(=O)C=C(c3cc(C)ccc3OC)C2)cc1	2%	·	?	16µM*	·	8
COc1ccc2c(c1)Cc1sc(NC(=O)c3ccccc3)nc1-2	?	11µM*	?	-5%	-26%	15
C=C(C)CNC(=S)N/N=C(\C)c1ccc(Cl)s1	-1%	0.89µM*	?	?	2.8µM*	-17
Cc1ccc(/C=N/n2c(C3CCCCC3)n[nH]c2=S)o1	?	11µM*	3%	1%	?	-22
CCCCNC(=O)C(=O)N/N=C/c1cccc(Br)c1	2%	?	-2%	-5%	1%	-3
O=c1[nH]c2cc(NCCO)c([N+](=O)[O-])cc2[nH]1	?	-7%	0%	-2%	-2%	-3
Fc1ccccc1C1c2cccn2CCN1C(=S)Nc1ccc(Br)cc1 (configuration not stated)	?	?	21%	?	-13%	6
O=C(Nc1cc(C(F)(F)F)ccc1Cl)c1cc(S(=O)(=O)NCc2ccccc2)ccc1F	9%	·	·	·	·	·
CCOC(=O)c1ccc(NC(=S)NC(=O)C2CCCC2)cc1	?	7.1µM*	2%	-8%	7.1µM*	-11
CCOC(=O)Cc1cnc(NC(=O)CSc2nc3ncnc(N)c3[nH]2)s1	-11%	27%	0.65µM*	?	-2%	8
O=C1CCc2cc(NS(=O)(=O)c3ccc(Br)cc3)cc3c2N1CC3	-1%	·	3%	0%	·	0
CCOC(=O)C(C(=O)Nc1cccc(C)n1)C1CCCCC1 (configuration not stated)	?	-5%	7%	1%	9%	7
O=c1c2ccccc2cnn1Cc1n[nH]c(=S)n1-c1ccccc1	1%	?	0%	·	-1%	12
Cc1ccc(/C=C2\SC(=S)N(C3CCS(=O)(=O)C3)C2=O)o1 (configuration not stated)	?	-21%	1%	16µM*	-6%	6
O=C(N/N=C1\CC2CC=CC12)c1ccc(O)cc1 (configuration not stated)	?	2.5µM*	3%	16%	4.5µM*	11
CCOC(=O)c1cc2ccc(OC(=O)c3ccco3)cc2oc1=O	?	5%	3.3µM*	30%	1%	-22
Cc1nc(N2CCCCC2)c2c(C)c(C(=O)Nc3cccc(C(F)(F)F)c3)sc2n1	?	-31%	18µM*	-149%	?	-22
C[C@H](NC(=O)c1ccco1)C(=O)NC1CCCCCC1	0%	·	0%	-16%	·	-13
Cc1ccc(Nc2cc(C)c(O)c(C)c2)cc1	3%	8.9µM*	-8%	1%	?	9
CN1CCN(c2ccc(NC(=O)N3CCc4ccccc43)cc2)CC1	-1%	10µM*	16%	1%	8.9µM*	?
SMILES	BCR signal inh	RORgamma inh	MCF10A rerep	SW480 rereplic	Gal4-VP16 FLuc	Giardia kill
N#Cc1ccc(C(=O)Nc2cc(-c3ccc(F)cc3)nn2-c2ccccc2)cc1	?	·	10%	-30%[9.22 µM]	·	-22
COc1cc(Nc2c3c(nc4ccccc24)CCCC3)cc(OC)c1OC	?	11µM*	0%	0%	9%	57
O=C(NC(=S)Nc1cccc(O)c1)c1ccco1	?	1%	6%	0%	4%	6
CCOC(=O)c1ccc(N=Cc2nc3ccccc3n2C)cc1	-4%	?	13%	?	6%	13
COc1ccc(NC(=O)CS(=O)(=O)c2ccccc2Cl)cc1	-3%	16%	1%	0%	3%	-5
CCCCSc1nc(N)nc2c1ncn2C1OC(CO)C(O)C1O (configuration not stated)	·	·	2%	?	·	4
O=C(NCCCN1CCOCC1)c1cccc(S(=O)(=O)N2CCc3ccccc3C2)c1	-1%	-21%	?	22%[1.84 µM]	6%	-3
O=C(NN=C1CCCC1)c1cccs1	?	?	-12%	?	?	9
CC1CC1C(=O)OCC(=O)NNC(=O)COc1ccc(Br)cc1 (configuration not stated)	5%	·	-1%	-11%	·	3
Oc1cc2ccccc2cc1-c1n[nH]c(=S)n1Cc1ccco1	8%	13µM*	?	-14%	-4%	-23
CCC/C(=N\NC(=O)c1ccco1)c1ccc(Cl)s1	0%	11µM*	-36%	1%	18µM*	-15
CC(C)C(=O)NC(=S)Nc1ccccc1N1CCN(C(=O)c2ccccc2)CC1	0%	-21%	1%	1%	-8%	-20
Cc1ccc(CN2C(=O)C[C@@H](NS(=O)(=O)c3ccc4ccccc4c3)C/C=C\C2c2ccc(C)cc2)cc1 (some centres not stated)	·	10%[40.7 µM]	·	·	0%[40.7 µM]	·
COc1cccc(C(=O)Nc2nnc(S(=O)(=O)N(C)Cc3ccccc3)s2)c1	21%	32%	3%	12µM*	-7%	-26
CCOc1ccccc1NC(=S)N1CCN(c2nc(-c3ccc(F)cc3)cs2)CC1	?	11µM*	2%	12%	?	-10
Cc1ccc(C(=O)/C=C\NCc2ccccc2)cc1	3%	7%	?	-10%	?	0
Cn1c(/C=C/c2ccccc2)nc2ccccc21	?	10µM*	13%	-2%	7.1µM*	?
CN1C2CCC1/C(=C\c1ccc(F)cc1)C(=O)/C2=C/c1ccc(F)cc1	1%	-25%	2%	?	11%	0
COCC(=O)Nc1cc(C(=O)Nc2ccccc2)ccc1Cl	?	1%	·	·	18%	·
COc1cc(/C=C2/S/C(=N/S(=O)(=O)Cc3ccccc3)NC2=O)c([N+](=O)[O-])cc1OC	?	-1%	13%	-24%	4%	-9
CCOC(=O)c1ccc(NC(=O)C2(c3ccc(Cl)cc3)CCCC2)cc1	7%	?	-4%	-18%	1%	-14
